Test results as given in the supplement of paper PMC3334620.
The full ranking holds about 33,000 sequences; the median of “E-score (-0.5 to 0.5)” is about -0.013, and the highest 2% start at about 0.3. The entries come from a sample that favours the highest values as a whole.

Target: T1, Msn1 (UniProt P22148)
T1 sequence: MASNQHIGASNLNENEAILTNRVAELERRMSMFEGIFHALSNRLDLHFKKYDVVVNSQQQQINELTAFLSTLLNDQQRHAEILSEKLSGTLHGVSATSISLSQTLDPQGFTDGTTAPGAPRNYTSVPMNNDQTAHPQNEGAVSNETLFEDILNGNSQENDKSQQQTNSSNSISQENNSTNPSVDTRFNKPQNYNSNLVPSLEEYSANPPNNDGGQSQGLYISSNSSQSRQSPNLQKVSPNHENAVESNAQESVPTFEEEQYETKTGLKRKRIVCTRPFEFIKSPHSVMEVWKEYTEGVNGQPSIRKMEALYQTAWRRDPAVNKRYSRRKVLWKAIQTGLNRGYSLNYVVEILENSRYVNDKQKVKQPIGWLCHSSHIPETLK
Test: PBM E-score (8-mer binding enrichment) (E-score (-0.5 to 0.5)); higher = stronger / more preferred TF binding
Details: protein concentration: 200 nM; construct: GST-full length
How it was run: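 Detection of bound protein used fluorescent anti-GST, with scans normalised by masliner. The proteins were GST-tagged yeast transcription factors applied at about 100-200 nM to universal all-10-mer Agilent arrays made double-stranded by primer extension. Each ungapped eight-base word, pooled with its reverse complement, was scored with an E-score from the Universal PBM Analysis Suite.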

Sequence	PBM E-score
GACGTCCA	0.207
TATTGAGA	0.208
AGTATTGG	-0.0788
GTCCTAGA	0.342
ACATTAAT	0.155
GCGTCCTA	0.168
CGCGCCCG	-0.0907
GGCACTAC	-0.284
TGGCCCAA	-0.0694
AAGCGAGA	-0.127
TGTCCCAA	0.463
GTAAGACA	0.305
AGAGACAT	0.43
GAATTGTA	0.151
CACACATA	0.0356
CTTCCACC	-0.298
ACACCGTG	-0.05
AATCGAGT	-0.0102
CCCCATAG	-0.15
CCAAGAAA	0.0697
AGGATGTG	-0.0903
GGGGGACA	0.287
ATGGCTGA	-0.133
CAAAACTG	0.127
CCGGGATA	0.101

Sequence	PBM E-score
GGTGGACA	0.325
AGGGACAC	0.45
AGACATTC	0.445
AAGGACTG	-0.0408
AGAGGACA	0.353
CATGGACA	0.47
AGGGACCT	-0.0323
GACAATCC	0.355
CTCGGACC	0.165
AGTCATAA	0.0855
ATGCAGAG	-0.253
CTTGTCTA	0.324
AGGGGGCC	-0.412
AGCAATTG	0.00301
CACCCACA	-0.132
GAATGTGC	-0.148
ACATGGAT	0.162
GTCCTAAC	0.36
ATGTCGCC	0.115
CGTGCAGC	-0.0365
GGGTGTCA	-0.0869
AAAGACAG	0.193
CACATCTA	0.0157
CCCGACAA	0.329
ACTTGTCT	0.407

Sequence	PBM E-score
GATGTATA	-0.11
ACTAAAAC	0.14
CAAGGGCG	-0.191
GCATTTTA	0.109
CAACTATG	0.161
AATCGATG	0.144
ACTTCGCT	-0.0222
AATTCTCT	-0.229
CTTGTTAA	-0.0116
CTACCAAA	-0.0795
ATCTTGTC	0.246
TGAGGACA	0.46
GCTTGAAC	0.187
AGAGGACC	-0.208
CAAAGTTG	0.101
AGTGTCCA	0.219
TATGTCCA	0.465
ATCTTGAG	0.0323
TGTCTCAA	0.384
ATTGTCGG	0.318
AGGACACC	0.255
ACATTTCG	0.241
TTGTACAA	0.337
CGACAAGA	0.121
ACTGTCTA	0.022

Sequence	PBM E-score
AGGTCCTG	0.0441
CTTGTCGA	0.0891
AGGTTAAC	-0.0876
CTTATCTA	0.0318
AGGACAGG	0.28
ACTTTTGA	0.208
CGTAGGGA	0.0214
GCCAGTCA	-0.117
CGACAATA	0.334
ACATTAAG	0.32
GGCAGACA	0.079
AGTCTGAA	0.029
GCTCCCAC	-0.135
ATAAGGAT	0.161
AGATGACA	0.157
ATCGGACG	0.00151
CACTAGCA	-0.0794
AGACATGC	0.21
CGTGGACC	-0.0578
TACATTAA	0.277
CGGTCGCA	-0.0568
AAGCGCTC	-0.0777
GATGACAC	0.06
CTATTAAA	0.179
GGTACAAA	0.456

Sequence	PBM E-score
CGTGCTGC	-0.144
AAGTTGTC	0.298
AATTGTTC	0.245
AAATATGT	0.37
CTATGTAC	0.189
AGGGTCGC	-0.229
ACAACATG	0.0414
AGGGACGC	-0.0191
TACAGCAA	0.00838
CAGGTAGA	-0.142
GCGGGATA	0.0848
CATTTGGC	0.0384
GACGGAAA	0.106
ACTCGAAG	-0.168
AGGTACAC	0.139
ATGGACAG	0.251
CAGACATG	0.26
TTGGACAA	0.47
CGTCCGAA	0.222
CATAGATA	0.126
CAATTTCC	0.0903
AGGACAAT	0.483
AGACACAT	0.197
AACGACAT	0.417
GCAAATGC	-0.113

Sequence	PBM E-score
GTACAAAC	0.421
ACGTGACA	0.27
CTTCACTA	-0.0698
TTCCTAAA	0.0739
GCTACACC	-0.162
ACATGCGT	0.0734
CAACAAAA	0.0735
GTCTCAAC	0.136
AAAACCTG	0.0428
AGGACGTC	0.177
AGGACTAA	0.309
ACATGTAT	0.312
TATCGGGA	0.178
AAGTGTCG	0.126
CGAGACAA	0.365
AAACAAAT	0.199
TAGGGACA	0.484
CTAATGTA	0.143
GATGTCTA	0.239
CACCCCGC	-0.0608
GTGACAGA	0.161
ACCAGCCG	-0.0866
AGGTCTAC	-0.0162
GGGAGCAC	-0.276
GGTGGTAC	-0.152

Sequence	PBM E-score
AAGTCGCT	-0.0636
TGTACTAA	0.321
GGTCCTAA	0.18
GAGCCTTA	-0.168
CGGGGACC	-0.1
ATGGACGC	0.122
CATTGTCG	0.21
GAGGAGCA	-0.184
TAGACAAA	0.446
CATGGACG	0.137
GGTCGCAA	-0.11
ATTGGACG	0.211
ACACATCC	0.0829
CATGCAGA	-0.0066
GGGTCCGA	-0.115
CATTTGTA	0.36
CACATGCC	0.0209
ACAGTCAG	0.0633
ACTAATCA	0.152
GACGGCTC	-0.211
AGGTCCAA	-0.00743
TATGTAAA	0.0978
